Test results reported in PubChem BioAssay AID1159580 (chemical genetic matrix, 2015).
Hit rate of the full screen: of about 5,500 compounds, about 2,000 (36%) were called active. About 18% were inconclusive and are not listed. Cut-off read from the data, not from the text of the source: active = normalized growth mostly below about 0.91 (no sharp cut-off); inconclusive = no clear call, values can overlap the other calls; inactive = mostly above about 0.92. This is one part of the list.

Test: chemical genetic growth profiling, strain panel (AID 1159580);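 note: tested at 20 µM; growth read once vehicle control cultures reached saturation at 30 °C; 1 = growth at the plate median or of vehicle wells; lower values mean less growth of the strain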
Details: S. cerevisiae deletion strains, growth OD

Measured: normalized growth

CCc1c(C(=O)OC)ncc2[nH]c3cc(OC)c(OC)cc3c12
inactive: locus YAL040C, strain CLN3, stronger effect = lower value 0.994 | locus YCL061C, strain MRC1 (second series), stronger effect = lower value 0.994 | locus YDR150W, strain NUM1, stronger effect = lower value 0.995 | locus YDR363W, strain ESC2, stronger effect = lower value 1 | locus YER002W, strain NOP16, stronger effect = lower value 0.99 | locus YGR229C, strain SMI1, stronger effect = lower value 1.05 | locus YJR075W, strain HOC1, stronger effect = lower value 0.99 | locus YMR307W, strain GAS1, stronger effect = lower value 1.01 | locus YNL153C, strain GIM3, stronger effect = lower value 0.984 | locus YNL175C, strain NOP13, stronger effect = lower value 0.998 | locus YNL197C, strain WHI3, stronger effect = lower value 0.992 | locus YNL224C, strain SQS1, stronger effect = lower value 1.02 | locus YOR083W, strain WHI5 (second series), stronger effect = lower value 1 | locus YPL241C, strain CIN2, stronger effect = lower value 0.999

CNCC[C@@H](Oc1ccccc1)c1ccccc1
inactive: locus YAL021C, strain ccr4, stronger effect = lower value 0.976 | locus YAL026C, strain drs2, stronger effect = lower value 0.961 | locus YAL030W, strain snc1, stronger effect = lower value 0.947 | locus YBL061C, strain skt5, stronger effect = lower value 0.98 | locus YBR009C, strain hhf1, stronger effect = lower value 0.974 | locus YBR023C, strain chs3, stronger effect = lower value 0.979 | locus YBR171W, strain sec66, stronger effect = lower value 0.979 | locus YBR231C, strain swc5, stronger effect = lower value 0.984 | locus YBR279W, strain paf1, stronger effect = lower value 0.982 | locus YCL011C, strain gbp2, stronger effect = lower value 0.975 | locus YCL016C, strain dcc1, stronger effect = lower value 0.979 | locus YCL061C, strain MRC1, stronger effect = lower value 0.982 | locus YCL069W, strain vba3, stronger effect = lower value 0.978 | locus YCR088W, strain abp1, stronger effect = lower value 0.983 | locus YDL005C, strain med2, stronger effect = lower value 0.983 | locus YDL040C, strain nat1, stronger effect = lower value 0.988 | locus YDR001C, strain nth1, stronger effect = lower value 0.974 | locus YDR069C, strain doa4, stronger effect = lower value 0.965 | locus YDR137W, strain rgp1, stronger effect = lower value 1.02 | locus YDR159W, strain sac3, stronger effect = lower value 0.944 | locus YDR195W, strain ref2 0.972 | locus YDR297W, strain sur2, stronger effect = lower value 0.98 | locus YDR334W, strain swr1, stronger effect = lower value 0.951 | locus YDR335W, strain msn5, stronger effect = lower value 0.965 | locus YDR392W, strain spt3, stronger effect = lower value 0.975 | locus YEL003W, strain gim4, stronger effect = lower value 0.973 | locus YEL037C, strain rad23, stronger effect = lower value 0.988 | locus YEL061C, strain CIN8 (second series), stronger effect = lower value 0.988 | locus YER015W, strain faa2, stronger effect = lower value 0.961 | locus YER016W, strain bim1, stronger effect = lower value 0.978 | locus YER111C, strain swi4, stronger effect = lower value 0.981 | locus YER155C, strain BEM2 (second series), stronger effect = lower value 0.978 | locus YFR010W, strain ubp6, stronger effect = lower value 0.964 | locus YGL167C, strain pmr1, stronger effect = lower value 0.977 | locus YGL173C, strain kem1, stronger effect = lower value 0.954 | locus YGL227W, strain vid30, stronger effect = lower value 0.97 | locus YGL240W, strain doc1, stronger effect = lower value 0.96 | locus YGL253W, strain hxk2, stronger effect = lower value 0.984 | locus YHR013C, strain ard1, stronger effect = lower value 0.973 | locus YHR027C, strain rpn1, stronger effect = lower value 0.946 | locus YHR030C, strain SLT2, stronger effect = lower value 1.01 | locus YHR079C, strain IRE1, stronger effect = lower value 0.995 | locus YHR142W, strain chs7, stronger effect = lower value 0.973 | locus YJL092W, strain hpr5, stronger effect = lower value 0.984 | locus YJL095W, strain BCK1 (second series), stronger effect = lower value 0.971 | locus YJL095W, strain BCK1, stronger effect = lower value 0.996 | locus YJL115W, strain asf1, stronger effect = lower value 0.957 | locus YJL129C, strain trk1, stronger effect = lower value 0.99 | locus YJL154C, strain vps35, stronger effect = lower value 0.97 | locus YJL164C, strain tpk1, stronger effect = lower value 0.987 | locus YJL166W, strain qcr8, stronger effect = lower value 0.976 | locus YJL187C, strain SWE1, stronger effect = lower value 0.98 | locus YJR066W, strain TOR1, stronger effect = lower value 0.946 | locus YKL160W, strain elf1, stronger effect = lower value 0.989 | locus YKR026C, strain gcn3, stronger effect = lower value 0.977 | locus YKR091W, strain srl3, stronger effect = lower value 0.988 | locus YLL001W, strain dnm1, stronger effect = lower value 0.988 | locus YLL026W, stronger effect = lower value 0.97 | locus YLL041C, strain sdh2, stronger effect = lower value 0.968 | locus YLR027C, strain aat2, stronger effect = lower value 0.962 | locus YLR113W, strain HOG1, stronger effect = lower value 0.965 | locus YLR221C, strain rsa3, stronger effect = lower value 0.976 | locus YLR258W, strain gsy2, stronger effect = lower value 0.981 | locus YLR262C, strain YPT6 (second series), stronger effect = lower value 0.982 | locus YLR320W, strain mms22, stronger effect = lower value 0.989 | locus YLR342W, strain FKS1, stronger effect = lower value 0.976 | locus YLR357W, strain rsc2, stronger effect = lower value 1.01 | locus YLR370C, strain arc18, stronger effect = lower value 0.981 | locus YLR384C, strain iki3, stronger effect = lower value 0.972 | locus YML120C, strain ndi1, stronger effect = lower value 0.983 | locus YMR058W, strain fet3, stronger effect = lower value 0.981 | locus YMR125W, strain sto1, stronger effect = lower value 0.979 | locus YMR129W, stronger effect = lower value 0.991 | locus YMR205C, strain PFK2, stronger effect = lower value 0.958 | locus YMR231W, strain pep5, stronger effect = lower value 0.984 | locus YNL071W, strain lat1, stronger effect = lower value 0.993 | locus YNL183C, strain NPR1, stronger effect = lower value 0.958 | locus YNL209W, strain ssb2, stronger effect = lower value 0.948 | locus YNL248C, strain rpa49, stronger effect = lower value 0.974 | locus YNL322C, strain KRE1 (second series), stronger effect = lower value 0.978 | locus YNR049C, strain mso1, stronger effect = lower value 0.969 | locus YOR001W, strain rrp6, stronger effect = lower value 0.972 | locus YOR070C, strain gyp1, stronger effect = lower value 0.989 | locus YOR080W, strain dia2, stronger effect = lower value 0.973 | locus YOR083W, strain WHI5, stronger effect = lower value 0.981 | locus YOR106W, strain vam3, stronger effect = lower value 0.972 | locus YOR231W, strain MKK1, stronger effect = lower value 1.01 | locus YOR265W, strain rbl2, stronger effect = lower value 0.98 | locus YOR270C, strain vph1, stronger effect = lower value 1.01 | locus YOR290C, strain snf2, stronger effect = lower value 0.974 | locus YPL051W, strain arl3, stronger effect = lower value 0.994 | locus YPL078C, strain atp4, stronger effect = lower value 0.984 | locus YPL106C, strain sse1, stronger effect = lower value 0.924 | locus YPL240C, strain hsp82, stronger effect = lower value 0.976 | locus YPL256C, strain CLN2, stronger effect = lower value 0.992
